DT40 TDP1 no CPT – qHTS for Inhibitors of human tyrosyl-DNA phosphodiesterase 1 (TDP1): qHTS in cells in absence of CPT; DT40 Tdp1-/- hTDP1 cells, no CPT, ATP luminescence, 48 h; Potency, µM (top dose mostly 46.2 µM), hits mostly inhibitors; actives 15% (n = 420,000); AID 686978, 2013; note: nearly all actives have a fitted effect of over 55% in size
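Cells were dispensed at 400 per well, compounds added by pin tool, plates incubated ≥48 hr at 37 °C, then CellTiter-Glo added for 30 min at room temperature before luminescence reading. Line: DT40 Tdp1-/- complemented with hTDP1; camptothecin omitted.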
DT40 TDP1 CPT – DT40-hTDP1 cell growth loss with CPT; chicken DT40 Tdp1-/-;hTDP1 cells + 20 nM CPT, ATP luminescence, 48 h; Potency, µM (top dose mostly 46.2 µM), hits mostly inhibitors; actives 12% (n = 420,000); AID 686979; note: nearly all actives have a fitted effect of over 55% in size
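Chicken DT40 Tdp1-/- cells stably complemented with human TDP1 were seeded at 400 cells/well in medium containing 20 nM camptothecin, exposed to pin-transferred compounds, and grown at 37 °C for at least 48 hr. Viability was read as ATP luminescence.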
TDP1 inh – inhibitors of human tyrosyl-DNA phosphodiesterase TDP1. recombinant TDP1, AlphaScreen DNA substrate cleavage. AID 485290. Potency, µM (titrated, usually from 130 µM), most hits filed as inhibitors. actives 0.28% (n = 350,000); note: nearly all actives have a fitted effect of over 40% in size
Target sequence (Q9NUW8 whole entry, looked up): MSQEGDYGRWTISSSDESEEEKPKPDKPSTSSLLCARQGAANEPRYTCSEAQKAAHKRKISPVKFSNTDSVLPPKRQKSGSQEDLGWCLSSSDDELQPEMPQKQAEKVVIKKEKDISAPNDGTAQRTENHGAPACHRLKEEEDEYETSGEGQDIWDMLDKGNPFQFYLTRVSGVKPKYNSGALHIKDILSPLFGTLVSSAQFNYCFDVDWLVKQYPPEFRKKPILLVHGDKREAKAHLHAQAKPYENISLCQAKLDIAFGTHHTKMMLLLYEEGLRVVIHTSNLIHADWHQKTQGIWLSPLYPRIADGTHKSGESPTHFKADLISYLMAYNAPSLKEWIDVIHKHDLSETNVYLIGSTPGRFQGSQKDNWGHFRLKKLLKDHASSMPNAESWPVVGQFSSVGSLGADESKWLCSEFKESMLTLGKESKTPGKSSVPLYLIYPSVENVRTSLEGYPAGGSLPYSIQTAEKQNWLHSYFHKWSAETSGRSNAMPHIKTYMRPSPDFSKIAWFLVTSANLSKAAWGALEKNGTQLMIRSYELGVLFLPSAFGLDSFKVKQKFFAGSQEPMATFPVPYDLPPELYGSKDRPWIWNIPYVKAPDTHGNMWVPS
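AlphaScreen read-out: signal falls as enzyme removes the 3' tyrosine-FITC from a 5'-biotinylated DNA oligo (15 nM, 5 min, RT). Enzyme was E. coli-made recombinant Tdp1 at 1 nM, exposed to compound for 15 min beforehand; beads 10 ug/ml, 10 min.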
ClpP mod – qHTS Assay for Activators of ClpP | ATP-dependent Clp protease proteolytic subunit (Bacillus subtilis (strain 168)), P80244 | purified B. subtilis ClpP, FRET peptide cleavage, 20 min | Potency, µM (titrated, usually from 57.5 µM) | actives 1.9% (n = 340,000); active = well fitted falling curve with a large enough effect; inconclusive = small, poorly fitted or top-dose-only effect; inactive = no such curve, though single readings can be large or run the other way; note: the source files actives as falling curves though it sought activators and does not explain the sign; nearly all actives have a fitted effect of over 65% in size
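Buffer: 100 mM Tris/HCl pH8, 100 mM KCl, 0.05% low protease BSA, 2.5% glycerol, 0.01% Tween-20. ClpP 10 microg/mL final; 20 min RT; delta FRET normalized to ADEP and DMSO controls.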
Numbers stand for hits; - = inactive; ? = inconclusive; . = no result given; [ ] = another dose, or the depositor's remark. Sampled rows, rich in hits. Any-hit rate of the full collection: about 17%. Unless noted, calls come from the whole dose curve; as a rule, active = well fitted curve in the direction sought with a large enough effect; inconclusive = small, poorly fitted or top-dose-only effect, or another doubt; inactive = no such curve, though single readings can be large; an effect the other way counts as inactive or inconclusive.

SMILES	DT40 TDP1 no CPT	DT40 TDP1 CPT	TDP1 inh	ClpP mod
Nc1ccccc1Sc1nc2ccccc2[nH]1	15µM	13µM	-	.
CN1CCN(CCCNC(=O)CCc2nnc3n(Cc4ccccc4Cl)c(=O)c4ccccc4n23)CC1	-	-	-	-
COc1ccc(CNC(=O)C(=O)NCC(c2cccs2)S(=O)(=O)c2ccc(C)cc2)cc1 (stereo not drawn)	?	-	-	-
Clc1ccc(-c2noc3ncnc(NCCc4ccccc4)c23)cc1	?	?	-	-
Fc1cccc(CCN2CCN=C2Nc2ccccc2)c1	-	-	-	-
C=CCc1ccccc1OCCNCc1ccccc1	16µM	?	-	.
CCCN1CCc2[nH]c(=S)[nH]c(=O)c2C1	-	-	-	-
O=C(Nc1ccc2c(c1)[C@@H]1C[C@@H](CC(=O)N3CCOCC3)O[C@@H](CO)[C@@H]1O2)NC1CCCC1	-	-	.	-
Cc1ccc(Oc2nc(-c3ccccc3)ncc2S(C)(=O)=O)cc1	-	-	-	-
CCOc1ccc(N(CC)S(=O)(=O)c2cc(Br)cc3c2N(C(C)=O)C(C)C3)cc1 (stereo not drawn)	7.3µM	21µM	-	-
O=C(OCc1cc(=O)n2ccsc2n1)c1ccccc1NCCO	-	-	45µM	.
CCOc1ccccc1NC(=O)C1CCCN(c2ncnc3onc(-c4ccc(F)cc4)c23)C1 (stereo not drawn)	23.1µM	20.6µM	-	-
CC(C)c1cc(C(=O)NCCc2ccccc2)no1	-	-	-	-
O=C(NC1CCCc2c1cnn2-c1ccccc1F)c1ccncc1 (stereo not drawn)	5.8µM	10µM	.	-
Cc1cc(C)cc(C(=O)OCC(=O)Nc2ncccn2)c1	-	-	.	-
COC(=O)[C@@H](c1ccccc1)N(C)S(=O)(=O)c1cccc(S(=O)(=O)N(C)[C@@H](C(=O)OC)c2ccccc2)c1	3.7µM	5.8µM	.	-
CCOC(=O)/C=C1/SCC(=O)N1CCOc1cccc(Br)c1	-	-	.	.
O=C(NN1C(=O)/C(=C\c2cccnc2)SC1=S)C(c1ccccc1)c1ccccc1	26µM	?	-	-
CCN(C(=O)CN1CCN(C)CC1)c1cccc2ccccc12	-	-	-	-
COc1ccc2c(c1)-c1nc(-n3ncc(C(=O)NCC4CCCN(C)C4)c3C3CC3)ncc1CC2 (stereo not drawn)	-	-[9.04 µM]	.	.
COC(=O)c1[nH]c2ccc(C)cc2c1NC(=O)Nc1ccc(OC)cc1	-	-	-	-
COc1ccc(S(=O)(=O)N2CCCC2C(=O)NCc2ccccc2Cl)cc1 (stereo not drawn)	?	-	-	-
CC1C/C(=N/Nc2nc3ccccc3[nH]2)CC(C)(C)C1 (stereo not drawn)	?	21µM	-	-
Cc1cc(-c2ccc(C(C)C)c(S(=O)(=O)N3CCOc4ccccc43)c2)on1	18µM	?	-	-
Cc1ccc2cc(CCNS(=O)(=O)c3ccc(F)cc3)c(=O)[nH]c2c1	18µM	21µM	-	-
SMILES	DT40 TDP1 no CPT	DT40 TDP1 CPT	TDP1 inh	ClpP mod
COc1cc(OC)c(C(=O)N(Cc2ccco2)Cc2cccs2)cc1OC	.	.	-	.
COc1ccc(NC(=O)c2cc(S(=O)(=O)NCCC3=CCCCC3)ccc2F)cc1	23.1µM	25.9µM	-	-
COc1cc2c(=O)n(Cc3ccccc3Cl)c(=O)n(CC(=O)Nc3ccc(C)c(C)c3)c2cc1OC	7.3µM	1.8µM	-[12.3 µM]	-
Cc1cccc(OCc2occc2C(=O)Nc2cccc(-n3cnnn3)c2)c1	-	-	-	-
CCN(C(=O)CCS(=O)(=O)c1cccc2nonc12)c1ccc(C)c(C)c1	?	?	-	.
CNC(C)C#Cc1ccc2c(=O)c3cc(C)c(C)cc3oc2c1 (stereo not drawn)	29.1µM	?	.	-
Nc1cc(Nc2ccccc2)ccn1	?	-	-	.
CC1(C)CC(C(CC(=O)Nc2nccs2)c2ccccc2)CCO1 (stereo not drawn)	18µM	?	-	-
Cn1c(/C(C#N)=N/O)nc2ccccc21	-	-	-	-
N#C/C(=C\c1ccc(OCc2cccc(C(=O)O)c2)cc1)C(=O)NCc1ccco1	-	-	.	-
CC(C)(C)N(Cc1ccc2c(c1)OCO2)C(=O)/C=C\S(=O)c1ccccc1 (stereo not drawn)	3.66µM	5.17µM	.	-
N#Cc1c(-c2ccc3c(c2)OCO3)csc1N	-	-	-	-
Cc1ccccc1Cn1cnc2c(cnn2C(C)(C)C)c1=O	?	?	-	-
Cc1cc(C)cc(-n2c(N)c(C(=O)Nc3c(C)n(C)n(-c4ccccc4)c3=O)c3nc4ccccc4nc32)c1	8.2µM	7.3µM	-	-
Cc1ccc(S(=O)(=O)NCc2cccnc2)cc1C(=O)NC1CCCCC1	-	-	.	-
CC1(C(=O)Nc2cnc3ccccc3c2)CCN1Cc1ccc2ccccc2c1 (stereo not drawn)	?	15µM	.	?
Cc1ccc2c(c1)c1c(n2CC(O)CN2CCC(C)CC2)CCCC1 (stereo not drawn)	26µM	?	-	-
O=[N+]([O-])c1ncccc1OCc1ccccc1Br	?	-	-	.
CC(C)NC(=O)CN1CCN(C(=O)c2ccc3oc(CCCc4ccccc4)nc3c2)CC1	-	?	-	-
Cc1ccc(S(=O)(=O)c2cc3c(=O)n4cccc(C)c4nc3n(CC3CCCO3)c2=N)cc1C (stereo not drawn)	6.5µM	5.8µM	-	.
CCCS(=O)(=O)NC(=O)C1(C)CCCN(C(=O)COCc2ccccc2)C1 (stereo not drawn)	-	-	.	-
COC(=O)c1ccc(-c2c(-c3ccccc3)ncc3cc(F)ccc23)cc1	26µM	13µM	-	?
Cc1ccc2[nH]c(-c3ccccc3)cc(=O)c2c1	0.65µM	0.82µM	-	-
O=C(c1cc(COc2ccc(F)cc2Cl)on1)N1CCC(OCc2cccnc2)CC1	9.2µM	16.4µM	-	.
CC1CCN(C(=O)C(C)OC(=O)c2ccc(S(C)(=O)=O)c([N+](=O)[O-])c2)CC1 (stereo not drawn)	2.2µM	0.89µM	-	-
SMILES	DT40 TDP1 no CPT	DT40 TDP1 CPT	TDP1 inh	ClpP mod
CCOC(=O)Cn1nc(C)c(NC(=O)COc2ccc(Cl)cc2C)c1C	8.2µM	9.2µM	-	-
CCCCn1c(/N=C/c2ccccc2NS(=O)(=O)c2ccc(C)cc2)nc2ccccc21	23µM	?	-	-
COc1cccc(NC(=O)COc2cccc(-n3cnnn3)c2)c1	-	-	-	-
CCOc1ccc(C(=O)Cn2cnnc2C#N)cc1	-	-	.	-
Cc1nc2ccc(S(=O)(=O)NC(C(=O)NCc3ccc(Cl)cc3)C(C)C)cc2s1 (stereo not drawn)	-	-	-	-
Cc1cc(NC(=O)c2cccs2)n(-c2nc3ccccc3[nH]2)n1	21µM	?	-	.
CCOc1ccccc1CNC(=O)c1cc(-c2ccc(OC)cc2)nc2ccc(C(C)C)cc12	16µM	16µM	-	-
CC(=O)c1ccc(N/N=C(/C(N)=O)C2=NC(C)(C)Cc3ccccc32)cc1	9.2µM	11.6µM	-	-
COc1ccccc1CN(C)C(=O)COC(=O)c1cc(C)oc1C	?	-	-	.
CC(C)C[C@H]1CN([C@@H](CC(C)C)CN2CCC[C@@H]2CN2C(=S)NC[C@@H]2Cc2ccc(O)cc2)C(=S)N1CC1CCCCC1	16µM	?	.	-
